# Structures can show the parent of a compound that is named as a salt. Where two headings read alike, the source gives them in different places. Among all 5,300 compounds or so, about 130 (2.5%) showed an effect of 50% or more. Shown is part of a subset that was picked to be rich in strong results. Peptide text beside a SMILES is read from it.
# Tested on: M. mycetomatis strain mm55
# Conditions: primary screen, metabolic activity vs growth control, 96 h, 2 µM, inhibitor
# [1] = Madurella mycetomatis metabolic activity at 2µM (%)
compound,measurement,setting,value
"O=C(c1ccc(Cl)cc1)N(Cc1ccccc1)C1CCCCC1 [ONC0001245, fpszm1]",% viability,,58.23%
"N#Cc1cnc2c(Cl)cc(NCc3cn(CCN4CCCCCC4)nn3)cc2c1Nc1ccc(F)c(Cl)c1 [ONC0000779, cot inhibitor1]",% viability,,49.03%
"CC(CN(C)C)CN1c2ccccc2Sc2ccccc21 (stereo not drawn) [ONC0003228, trimeprazine tartrate]",% viability,[1],94.09%
"C[C@H]1COC2=C1C(=O)C(=O)c1c2ccc2c1CCCC2(C)C [ONC0001081, cryptotanshinone]",% viability,,49.66%
"CN[C@@H](C)C(=O)N[C@H]1CCCC[C@H]2CCC(C(=O)N[C@@H](c3ccccc3)c3cn(CCCCc4ccc(CCCCn5cc([C@@H](NC(=O)[C@@H]6CC[C@@H]7CCCC[C@H](NC(=O)[C@H](C)NC)C(=O)N76)c6ccccc6)nn5)cc4)nn3)N2C1=O (stereo partly drawn) [ONC0003931, sm164]",% viability,,63.69%
"NC(=O)[C@H]1CCS[C@@H]2C[C@]3(CCCN3C(=O)Cc3ccc(NC(=O)COc4ccc(Cl)cc4Cl)cc3)C(=O)N12 [ONC0001082, st 2825]",% viability,,47.43%
"O=C1Nc2c(ccc(Cl)c2Cl)C1=NO [ONC0002536, ns309]",% viability,,65.12%
"CC[C@]12CCCN3CCc4c(n(c5ccccc45)C(=O)C1)[C@@H]32 [ONC0003441, eburnamonine]",% viability,,44.28%
"C=C(Nc1ccc(OCC)cc1)Nc1ccc(OCC)cc1 [ONC0005342, phenacaine]",% viability,,118.6%
"C[C@H](O[C@H]1OCCN(Cc2n[nH]c(=O)[nH]2)[C@H]1c1ccc(F)cc1)c1cc(C(F)(F)F)cc(C(F)(F)F)c1 [ONC0004612, aprepitant mk0869]",% viability,,34.22%
O=C(Nc1ccc([N+](=O)[O-])cc1Cl)c1cc(Cl)ccc1O [niclosamide],% viability,,70.84%
"Cc1ccc(NC2=CC(=O)c3sc(C)nc3C2=O)cc1 [ONC0003545, ryuvidine]",% viability,,94.75%
"CN(C)c1ccc(C(=C2C=CC(=[N+](C)C)C=C2)c2ccc(N(C)C)cc2)cc1 [ONC0000415, gentian violet]",% viability,,35.99%
"CCOC(=O)Nc1cc2c(c(N)n1)NC(c1ccccc1)=C(C)N2 [ONC0002128, mivobulin]",% viability,,3.846%
"CC(=O)OC1[C@@H](N2CC[N+](C)(C)CC2)C[C@H]2[C@@H]3CC[C@H]4C[C@H](OC(C)=O)[C@@H](N5CC[N+](C)(C)CC5)C[C@]4(C)[C@H]3CC[C@]12C (stereo partly drawn) [ONC0001992, pipecuronium]",% viability,,103.5%
"COc1ccc(C2Sc3ccccc3N(CCN(C)C)C(=O)C2OC(C)=O)cc1 (stereo not drawn) [ONC0005348, diltiazem hydrochloride]",% viability,,61.39%
"CC[C@]12CCCN3CCc4c(n(c5ccccc45)[C@@](O)(C(=O)OC)C1)[C@@H]32 [ONC0003425, vincamine]",% viability,,89.22%
"CCS(=O)(=O)N(C)[C@H]1c2cc(C#N)ccc2OC(C)(C)[C@@H]1O [ONC0002693, chromanol293b3r4s]",% viability,,103.9%
"Clc1cccc(Cl)c1N=C1NCCN1 [ONC0004193, clonidine hydrochloride]",% viability,,96.49%
"Ac-PHSCN-NH2 [ONC0000745, atn161 trifluoroacetate salt]",% viability,,72.86%
"CCOc1nc2cccc(C(=O)OC(C)OC(=O)OC3CCCCC3)c2n1Cc1ccc(-c2ccccc2-c2nnn[nH]2)cc1 (stereo not drawn) [ONC0004302, candesartan cilextil]",% viability,,98.1%
"C/C(O)=C(\C#N)C(=O)Nc1ccc(C(F)(F)F)cc1 [ONC0000878, teriflunomide]",% viability,,64.9%
"C=C1NCC[C@@H](C(=O)O)N1 [ONC0005375, ectoinezwitterion]",% viability,,125.4%
"O=C(Nc1cc(C(F)(F)F)cc(C(F)(F)F)c1)c1cnc(Cl)nc1C(F)(F)F [ONC0001396, sp100030]",% viability,,126.3%
"CC(=O)OC[C@H](N)C(=O)O.Cl [ONC0000420, oacetyllserine hcl]",% viability,,77.43%
"C[N+](C)(C)[C@@H](Cc1c[nH]c(=S)[nH]1)C(=O)O [ONC0003509, lergothioneine]",% viability,,51.74%
"Nc1nc(O)c2ncn(COC(CO)CO)c2n1 [ONC0003983, ganciclovir hydrate]",% viability,,92.25%
"O=C(NCc1cccc(O)c1)Nc1nc(-c2ccncc2)cs1 [ONC0005121, rki1447]",% viability,[1],69.4%
"COc1cccc2c1C(=O)c1c(O)c3c(c(O)c1C2=O)C[C@@](O)(C(C)=O)C[C@@H]3O[C@H]1C[C@H](N)[C@H](O)[C@H](C)O1 [ONC0001686, daunorubicin]",% viability,,72.25%
CC(=O)Nc1ccc(C(=O)NC(C)(C)C)cc1 [ONC0002880],% viability,,98.46%
"O=C(O)Cc1ccc(OCc2ccccc2)c(Cl)c1 [ONC0002166, benzofenac]",% viability,,78.33%
"CNc1nc(-c2ccc3c(N)n[nH]c3c2)cc(N2C[C@@H](C(=O)NC3CCCCC3)CC[C@H]2C)n1 [ONC0002484, gsk2334470]",% viability,,37.41%
"c1ccc2sc(N3CCN(Cc4ccc5c(c4)OCO5)CC3)nc2c1 [ONC0000161, 214piperonylpiperazinylbenzothiazole]",% viability,,77.89%
Cc1ccc2c(Br)cc(Br)c(OC(=O)c3ccccc3)c2n1 [Broxaldine],% viability,,3.407%
"C[C@H](Nc1ncnc2[nH]cnc12)c1cc2cccc(Cl)c2c(=O)n1-c1ccccc1 [ONC0004561, duvelisib ipi145 ink1197]",% viability,,69.33%
"CC(C)=CCC/C(C)=C/CC/C(C)=C/C=C/C(C)=C/C(=O)O [ONC0000885, peretinoin]",% viability,,65.8%
"O=c1[nH]c(=O)n([C@H]2C[C@H](O)[C@@H](CO)O2)cc1Br [ONC0001774, 5brdu]",% viability,,105.2%
"C[N+]1(C)CCC(OC(=O)C(c2ccccc2)c2ccccc2)CC1 [ONC0003592, 4damp]",% viability,,92.53%
"O[C@H](CNC[C@@H](O)[C@H]1CCc2cc(F)ccc2O1)[C@@H]1CCc2cc(F)ccc2O1 [ONC0004039, nebivolol hydrochloride]",% viability,,98.08%
"CC(=O)N(O)[C@@H]1c2cc(C#N)ccc2OC(C)(C)[C@H]1O [ONC0004430, y26763]",% viability,,123.9%
"Cc1cc(O)c(-c2ccc([C@@H](C)CN)cc2)c2c1[nH]c(=O)c1sccc12 [ONC0001173, ots514]",% viability,,81.93%
"NC(=O)c1nc[nH]c1O [ONC0003682, 5hydroxy1himidazole4carboxamide]",% viability,,60.3%
"COc1c2occc2cc2ccc(=O)oc12 [ONC0005318, methoxsalen]",% viability,,102.8%
"CCC(C)CC(C)CCCCCCCCC(=O)N[C@H]1C[C@@H](O)[C@@H](NCCN)NC(=O)[C@@H]2[C@@H](O)CCN2C(=O)[C@H]([C@H](O)CCN)NC(=O)[C@H]([C@@H](O)[C@H](O)c2ccc(O)cc2)NC(=O)[C@@H]2C[C@@H](O)CN2C(=O)[C@H]([C@@H](C)O)NC1=O (stereo partly drawn) [ONC0002201, caspofungin acetate]",% viability,,69.7%
"Nc1nc(=O)n([C@H]2C[C@H](O)[C@@H](CO)O2)cc1F [ONC0004119, 5fluoro2deoxycytidine]",% viability,,7.324%
"CCOC(=O)N1CSCC1C(=O)O (stereo not drawn) [ONC0002766, 3ethyl thiazolidine34dicarboxylate]",% viability,,97.19%
"Cc1c(C(=O)NCc2cccnc2)nn(-c2ccc(Cl)cc2Cl)c1-c1ccc(Cl)cc1 [ONC0001432, mj15]",% viability,,60.06%
"C[N+]1([O-])C2CCC1CC(OC(=O)C(CO)c1ccccc1)C2 (stereo not drawn) [ONC0004212, atropine oxide]",% viability,,82.92%
"CC(C)CC1NC(=O)C(C(C)C)NC(=O)C2CCCN2C(=O)C(CC(=O)O)NC(=O)C(Cc2c[nH]c3ccccc23)NC1=O (stereo not drawn) [ONC0004583, bq123] (cyclo(DPVLW); configuration not given here)",% viability,,106.9%
"CCN1CCC(n2cc(CNc3cc(Cl)c4ncc(C#N)c(Nc5ccc(F)c(Cl)c5)c4c3)nn2)CC1 [ONC0002075, cot inhibitor2]",% viability,,82.04%
"CCCCCCCCCCCCCCCC(=O)OC1C(SC)OC(C(NC(=O)C2CC(CCC)CN2C)C(C)Cl)C(O)C1O (stereo not drawn) [ONC0004643, clindamycin palmitate hcl]",% viability,,84.71%
"Nc1nccc(/C=C/c2ccccc2)n1 [ONC0001621, tcn238]",% viability,,73.65%
"Cc1cn([C@H]2O[C@@H](CO)[C@H](O)[C@@H]2F)c(=O)[nH]c1=O [ONC0004549, clevudine levovir]",% viability,,61.35%
"N[C@H](Cc1c[nH]cn1)C(=O)O [ONC0001939, dhistidine]",% viability,,75.44%
"O=C(O)/C=C\c1c[nH]cn1 [ONC0002668, cisurocanic acid]",% viability,,45.73%
"Cc1coc2c1C(=O)C(=O)c1c-2ccc2c1CCCC2(C)C [ONC0005254, tanshinone iia tanshinone b]",% viability,,103.2%
"Nc1nc2nn[nH]c2c(=O)[nH]1 [ONC0002792, azaguanine8]",% viability,,265.7%
"CC(C)c1cc(CNc2nc(Nc3cc(C4CC4)[nH]n3)cc(N3CCN(C)CC3)n2)on1 [ONC0000976, xl228]",% viability,,85.75%
"CC(CNC1CCCCC1)OC(=O)c1ccccc1 (stereo not drawn) [ONC0002941, hexylcaine]",% viability,,55.94%
"Cc1ccc(C(C)C)c(OC=C2NCCN2)c1 [ONC0005561, tymazoline]",% viability,,90.75%
"CCn1cc(-c2cccc(C(F)(F)F)c2)c2sc(C(=N)NC3CCS(=O)(=O)CC3)cc2c1=O [ONC0001085, ibrd9]",% viability,,45.4%
O=C(O)COc1ccc(OCCNC[C@H](O)COc2ccccc2)cc1 [ONC0002275],% viability,,78.74%
"O=C(O)CN(CCN(CC(=O)O)CC(=O)O)CCN(CC(=O)O)CC(=O)O [ONC0005432, gadopenteticacid]",% viability,[1],103.1%

# — PMC12670160, “A drug-repurposing screen of FDA- and EMA-approved drugs identifies two NF-κB inhibitors active against eumycetoma” (Journal of Antimicrobial Chemotherapy, 2025)
